Assay outcomes deposited in PubChem by Broad Institute.
ERAP1 inh: blocks human ERAP1 aminopeptidase activity; Q9NZ08; inhibition, % at 10.7 µM; recombinant ERAP1, Leu-AMC fluorescence, 60 min; 0.15% of 340,000 active;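 active = mean replicate inhibition of at least 30%, or all replicates individually reaching that 30% level; inactive = mean below 30% and not every replicate reaching it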;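 note: 0% = neutral control wells and 100% = L-leucinethiol positive control wells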
CASP6 VEID inh: caspase-6 (human) enzyme inhibition. purified caspase-6, Z-VEID-R110 cleavage fluorescence. P55212. inhibition, % at 12.5 µM. AID 686996. 0.53% of 350,000 active;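 active = mean inhibition across replicates at least about 35%, with every replicate also reaching that limit, limit read from the data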;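 note: 0% = median of neutral control wells and 100% = no fluorescence left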
Target sequence (P55212 24-179 limits assumed): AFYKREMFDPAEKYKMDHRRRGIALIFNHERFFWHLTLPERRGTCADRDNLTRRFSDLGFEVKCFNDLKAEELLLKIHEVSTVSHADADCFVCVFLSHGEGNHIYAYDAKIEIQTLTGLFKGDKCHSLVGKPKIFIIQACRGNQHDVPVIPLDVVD
Target sequence (P55212 194-293 limits assumed): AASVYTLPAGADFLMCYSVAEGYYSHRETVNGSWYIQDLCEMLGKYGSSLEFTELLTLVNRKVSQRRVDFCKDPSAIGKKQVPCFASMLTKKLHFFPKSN
INS-1E GSIS act: primary screen for activators of insulin secretion dependent on glucose, INS-1E cells, GLuc reporter luminescence; activation, % at 16.6 µM; AID 743287; INS-1E GLuc reporter insulin secretion, 2-3 h; 0.61% of 370,000 active;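 active = lowest replicate activation of at least 40%, so every replicate reaches that level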;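 note: 0% = median of neutral control wells and 100% = median of IBMX positive control wells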
SIRT5 inh: inhibitors of human sirtuin-5 desuccinylase; Q9NXA8; Purified SirT5, succinyl-peptide AMC, trypsin-coupled fluorescence; inhibition, % at 15 µM; 1.1% of 330,000 active; in the data active = inhibition above about 15%
FGF22 binding: binders of recombinant human FGF22 by thermal shift; 1.5% of 340,000 active; activity (Tm shift, normalised), % at 9.99 µM; Q9HCT0; AID 651658; SYPRO orange fluorescence; percent of sucrose octasulfate shift, DMSO zero;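 active = mean Tm shift, scaled 0 neutral to 100 positive control, at about 1.3% or above, every replicate too, limit read from the data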
Target sequence (Q9HCT0 whole entry, looked up): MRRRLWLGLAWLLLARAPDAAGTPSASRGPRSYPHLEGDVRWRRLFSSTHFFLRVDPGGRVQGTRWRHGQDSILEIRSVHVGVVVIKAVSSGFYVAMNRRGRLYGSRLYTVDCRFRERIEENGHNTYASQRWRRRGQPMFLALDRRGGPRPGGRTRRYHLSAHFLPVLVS
Starred values were filed as active, the others as inactive; . = no result given; ! = not confirmed by another sample. Shown are actives, neighbours in structure and some others; about 3.3% of the full set was active somewhere.

SMILES	ERAP1 inh	CASP6 VEID inh	INS-1E GSIS act	SIRT5 inh	FGF22 binding
C[C@@H]1CN([C@H](C)CO)C(=O)c2cc(NC(=O)Cc3ccccc3)ccc2O[C@H]1CN(C)Cc1ccc(C(=O)O)cc1	0	0	4	-3	0
COCC#Cc1cnc2c(c1)C(=O)N([C@H](C)CO)C[C@@H](C)[C@@H](CN(C)C(=O)c1ccc(F)cc1)O2	1	1	24	0	0
Cc1c(Cc2ccccc2)sc(NC(=O)C(C)(C)C)c1C(N)=O	.	4	46*	-2	0
Cc1ccc(S(=O)(=O)N(C)C[C@H]2OCCCC[C@@H](C)Oc3ccc(NS(=O)(=O)c4ccc(Cl)cc4)cc3C(=O)N([C@@H](C)CO)C[C@@H]2C)cc1	1	2	10	21*	0
CCC(=O)N[C@@H]1CC[C@H](CC(=O)NCCN2CCCCC2)O[C@@H]1CO	1	-2	-3	-1	0
CCN(Cc1ccc(OC)c(F)c1)C(=O)CCl	3	6	12	-2	0
COc1ccc(S(=O)(=O)N(C)C[C@@H]2Oc3ccc(NC(=O)CCN4CCOCC4)cc3C(=O)N([C@@H](C)CO)C[C@H]2C)cc1	0	0	18	.	0
COc1ccccc1CNC(=O)C(C)Oc1ccccc1 (configuration not stated)	.	-1	0	-1	0
O=S(=O)(c1cccc(-c2n[nH]c(=S)n2-c2cccc(C(F)(F)F)c2)c1)N1CCOCC1	5	-2	5	-3	0
NC(=S)N=Nc1c(O)n(CCCl)c2ccc(Cl)cc12	3	-4	17	-1	44*
O=[N+]([O-])c1cc(C(F)(F)F)ccc1N1CCCC(O)C1 (configuration not stated)	-8	-1	0	-2	43*
CNC(=O)c1ccc(NC(=O)CC23CC4CC(CC(C4)C2)C3)cc1	-2	-4	-15	0	0
COc1ccc(CN(C)C[C@H]2Oc3c(NC(=O)Nc4ccc(F)cc4)cccc3C(=O)N([C@@H](C)CO)C[C@@H]2C)cc1	0	0	-9	30*	0
CO[C@H]1CC[C@H]2CCN(C)C(=O)[C@@H](C)[C@H](OC)CN(C)C(=O)c3cc(C#N)ccc3OC[C@@H]1O2	-2	-71	3	16*	0
C/C=C/c1ccc2c(c1)O[C@H](CN(C)C)[C@@H](C)CN([C@@H](C)CO)S2(=O)=O	-2	3	10	-1	0
CC(CC(=O)Nc1ccc2c(c1)c(=O)n(C)n2-c1ccc2ccccc2c1)C(F)(F)F (configuration not stated)	-5	-1	-8	21*	0
Cc1noc(C)c1NC(=O)N(C)C[C@H]1Oc2ccc(NC(=O)C3CC3)cc2CC(=O)N([C@@H](C)CO)C[C@@H]1C	3	.	8	1	0
CCNC(=O)C[C@@H]1CC[C@@H]2[C@H](COc3ccc(NC(=O)C4CCOCC4)cc3C(=O)N2C)O1	1	-1	-2	1	0
CN(C)c1ccc(C(=O)OCC(=O)c2cccs2)cc1	0	2	1	-1	0
COc1cc(OC)c(C2=Nc3ccc(Br)cc3C(c3ccccc3)N2CC(=O)NN)cc1OC (configuration not stated)	-1	-5	-7	0	0
C[C@H]1CN([C@@H](C)CO)C(=O)c2cccc(NS(=O)(=O)c3ccc(F)cc3)c2O[C@@H]1CN(C)C(=O)Nc1cccc2ccccc12	2	-1	-12	2	0
COc1cccc(-c2ccc3c(c2)[C@@H]2[C@@H](CCN2C(=O)c2ccccc2F)[C@H](CO)N3C)c1	0	-1	-25	20*	-1
C#CCNc1cc(-c2ccccc2)nc2ncnn12	0	-3	20	-3	44*
C=CCn1c(SCC(=O)NNC(=O)Nc2ccc(C)cc2)nnc1-c1ccccc1	2	0	-6	.	0
O=C(N[C@@H]1CC[C@@H](CC(=O)N2CCN(c3ccccc3)CC2)O[C@H]1CO)c1ccccc1	-4	-4	3	0	0
SMILES	ERAP1 inh	CASP6 VEID inh	INS-1E GSIS act	SIRT5 inh	FGF22 binding
O=C(O)c1cc2nc3c(c(C(F)(F)F)n2n1)CCCC3	-1	4	-1	0	43*
CCOC(=O)c1ccccc1NS(=O)(=O)c1ccc(OCC)cc1	.	.	-19	.	.
CCCC[C@@H]1C=C(C(=O)O)[C@H](c2ccc3c(c2)OCO3)N1S(=O)(=O)c1ccc(C)cc1	4	3	-3	3	1.8*
CCCC(=O)Nc1ccc2c(c1)OC[C@H](C)N(C(=O)c1ccccn1)C[C@@H](C)[C@@H](OC)CN(C)C2=O	-3	-4	6	1	0
COc1cc(NCCCCCCN)c2ncccc2c1OC	0	85*	1	5	-1
CCN(c1ccccc1)S(=O)(=O)c1ccc(Cl)c(NC(=O)CN2C(=O)NC3(CCCC3)C2=O)c1	.	0	-41	16*	1
CCOC(=O)C[n+]1ccc2c([nH]c3ccccc32)c1C	51*	-1	-4	-65	0
CCNS(=O)(=O)c1ccc(NC(=O)c2ccccc2)cc1	.	.	-4	.	.
C[C@H](CO)N1C[C@H](C)[C@H](CN(C)S(=O)(=O)c2ccccc2)Oc2ncc(Br)cc2C1=O	3	-2	21	0	0
C[C@H]1CN([C@@H](C)CO)C(=O)c2cc(NC(=O)CCCN(C)C)ccc2O[C@H]1CN(C)S(=O)(=O)c1ccc(Cl)cc1	2	0	1	-2	0
COC(=O)[C@@H]1[C@@H](CO)[C@@H]2Cn3c(ccc(C4=CCCCC4)c3=O)[C@@H]2N1CC1CCCCC1	.	.	-7	4	0
COc1ccc2c3c(n(C)c2c1)[C@H](CO)N(C(=O)C1CCOCC1)CC31CCN(Cc2cccc(F)c2)CC1	0	3	-16	0	0
CCCNC(=O)N(C)C[C@@H]1Oc2cc(C3=CCCC3)ccc2S(=O)(=O)N([C@@H](C)CO)C[C@H]1C	8	.	-3	0	0
O=C(O)C[C@H]1CC[C@H](NC(=O)c2ccncc2)[C@H](CO)O1	-1	-1	9	-1	0
O=C(C[C@H]1CC[C@@H]2[C@H](COC[C@H](O)CN2C(=O)c2ccc(F)cc2)O1)NCc1cccc(F)c1	-1	-1	-7	-5	1
COc1cc(C(=O)O)ccc1OCc1ccccc1	2	-2	55*	2	0
COc1ccc(NC(=O)Nc2ccc3c(c2)C(=O)N([C@H](C)CO)C[C@H](C)[C@@H](CN(C)C(=O)NC(C)C)OCCCC[C@@H](C)O3)cc1	1	3	15	-1	0
CC(C)CC#Cc1ccc2c(c1)O[C@@H](CN(C)C(=O)NC1CCCC1)[C@@H](C)CN([C@@H](C)CO)S2(=O)=O	4	-1	35	16*	0
O=C(Nc1cccc(Cl)c1)c1cccc(N2C(=O)C3CC=CCC3C2=O)c1 (configuration not stated)	0	35*	-9	-2	0
O=C(Nc1ccc(Br)cc1)c1cc2ccccn2n1	-1	-5	54*	-5	0
